Screens deposited in PubChem by National Center for Advancing Translational Sciences (NCATS).
Shown are actives, neighbours in structure and some others; about 11% of the full set was active somewhere.
PNC inhibitor: perinucleolar compartment assembly inhibition. PC3M PTB-GFP, PNC prevalence imaging, 16 h; hits give low values. activity change (PNC), negative = inhibition, % at 10 µM. hit rate 3.1% among 140,000;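 active = readout at or below -70, meaning at least 70% loss of cells showing the perinucleolar compartment, a nuclear body marking cancer cells; inconclusive = readout between -30 and a set limit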;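 note: plate controls were DMSO wells for no effect and camptothecin positive control wells for full effect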
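Compounds are pinned in duplicate onto adhered PC3M cells stably expressing GFP-tagged PTB and incubated 16 h at 37 C. Cells are then fixed, nuclei stained with Hoechst, and PNC-positive cells counted.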
ALOX12 inhib: blocks human 12-lipoxygenase activity. Potency, µM (series often up to 57.1 µM), for inactives: at the highest dose activity change, negative = inhibition, most hits filed as inhibitors. AID 1452. hit rate 0.12% among 150,000. purified 12-hLO, xylenol orange hydroperoxide absorbance; note: potency is the fitted concentration of half-maximal effect; nearly all actives have a fitted effect of over 55% in size
Target sequence (P18054 whole entry, looked up): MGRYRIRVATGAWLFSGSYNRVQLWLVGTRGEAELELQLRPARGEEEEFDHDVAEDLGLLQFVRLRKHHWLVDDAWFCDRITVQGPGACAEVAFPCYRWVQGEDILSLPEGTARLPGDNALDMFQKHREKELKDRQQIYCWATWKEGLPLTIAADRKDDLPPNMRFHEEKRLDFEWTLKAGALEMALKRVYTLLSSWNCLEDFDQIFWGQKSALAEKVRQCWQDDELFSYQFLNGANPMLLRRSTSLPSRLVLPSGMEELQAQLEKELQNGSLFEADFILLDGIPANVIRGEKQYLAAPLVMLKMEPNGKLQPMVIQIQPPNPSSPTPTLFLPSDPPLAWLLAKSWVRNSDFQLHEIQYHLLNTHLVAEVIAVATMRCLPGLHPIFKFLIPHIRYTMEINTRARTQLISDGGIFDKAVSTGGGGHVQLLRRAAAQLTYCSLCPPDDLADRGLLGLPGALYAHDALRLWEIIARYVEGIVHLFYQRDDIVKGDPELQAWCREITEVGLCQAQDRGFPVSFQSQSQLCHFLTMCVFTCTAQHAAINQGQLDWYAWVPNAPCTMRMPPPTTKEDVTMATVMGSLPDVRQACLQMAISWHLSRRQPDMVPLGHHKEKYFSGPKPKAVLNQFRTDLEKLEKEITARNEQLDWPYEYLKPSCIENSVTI
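Lipoxygenase turnover measured by absorbance at 573 and 405 nm after Fe-XO development. Human 12hLO 150 nM, arachidonate 40 uM, pH 7.0 Hepes buffer with detergent; 15 min compound preincubation, 30 min reaction.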
HPGD block: blocks human HPGD enzyme activity | P15428 | purified HPGD, NADH fluorescence kinetic, PGE2 substrate | Potency, µM, for the others: at the top dose activity change, negative = inhibition, actives largely listed as inhibitors | hit rate 4.3% among 150,000; active = well fitted inhibition curve with a large enough effect, not every such curve was filed as active; inconclusive = small, poorly fitted or top-dose-only effect, or another doubt; inactive = no such curve, though single readings can be large or run the other way; note: potency is the fitted concentration of half-maximal effect
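20 nM HPGD preincubated 15 min at room temperature with compound in 50 mM Tris-HCl pH 8, 0.01% Tween 20. Started with 1 mM NAD+ and 30 uM prostaglandin E2; NADH fluorescence (360/450 nm) read 5 times over 30-s intervals, last minus first.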
IMPase Li cell: IMPase inhibition in cells with lithium potentiation | CHO-M1 cells, IP1 TR-FRET (IP-One), carbachol + lithium | Potency, µM (titrated, usually from 59.4 µM), inactives show top-dose activity, negative = IMPase inhibition, most hits filed as inhibitors | hit rate 0.35% among 210,000;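 note: IP1 builds up when IMPase is blocked and the TR-FRET signal falls; potency is the fitted concentration of half-maximal effect; plate controls were basal vehicle for no effect and high inhibitor control for full effect; nearly all actives have a fitted effect of over 50% in size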
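CHO cells stably expressing M1 receptor (2000/well, cultured 16–30 h) treated 30 min at 37C with compound plus low lithium. Cytosolic IP1 by TR-FRET (665/620 ratio and 620 channel) after 10 min lysis; AC50 by Hill fit.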
IMPase inh: membrane-permeable compound that blocks inositol monophosphatase; AID 901; inhibition (IP1 accumulation), % at 46.1 µM; CHO-M1 cells, IP1 accumulation, HTRF TR-FRET ratio; 120,000 tested, under 10 active; active = well fitted curve in the direction sought with a large enough effect in the signal ratio, not every such curve was filed as active; inconclusive = small, poorly fitted or top-dose-only effect, or a change in a side signal; inactive = no such curve, though single readings can be large or run the other way; the % refers to the signal ratio;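 note: cells stimulated with carbachol in lithium chloride buffer; plate controls were DMSO basal wells for no effect and reference inhibitor wells for full effect; higher means more IMPase inhibition seen as more IP1 and lower FRET ratio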
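CHO-M1 cells (CHO stably expressing M1 receptor), compound up to 46 uM final, stimulated with carbachol (50 uM as added) in buffer with 50mM LiCl, pH 7.4, 30 min at 37C. Cytosolic IP1 read by TR-FRET; AC50 from Hill fits.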
ALDH1A1 block: inhibitors of human aldehyde dehydrogenase 1A1; P00352; Purified ALDH1A1, NADH fluorescence, propionaldehyde substrate; Potency, µM (highest dose often 75.3 µM), inactives show at the highest dose activity, negative = inhibition, usual class: inhibitors; hit rate 7.3% among 220,000; AID 1030; active = well fitted inhibition curve with a large enough effect, not every such curve was filed as active; inconclusive = small, poorly fitted or top-dose-only effect, or another doubt; inactive = no such curve, though single readings can be large or run the other way;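 note: potency is the fitted concentration of half-maximal effect; plate controls were no enzyme wells and a reference inhibitor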
Active calls of the source: *; ? = inconclusive; / = no result shown; [ ] = dose if it differs, or a comment. Unless noted, calls come from the whole dose curve; as a rule, active = well fitted curve in the direction sought with a large enough effect; inconclusive = small, poorly fitted or top-dose-only effect, or another doubt; inactive = no such curve, though single readings can be large; an effect the other way counts as inactive or inconclusive. Unless noted, % is set by controls: 0 for no effect and ±100 for the full control effect.

SMILES | PNC inhibitor | ALOX12 inhib | HPGD block | IMPase Li cell | IMPase inh | ALDH1A1 block
S=C(NCc1ccccc1)Nc1cccc(Cl)c1 | -28.0 | -11.9% | 14.1µM* | 5.3% | / | 5.5%
COCCn1c(=O)c(-c2cccs2)nc2cnc(N3CCOCC3)nc21 | / | / | / | 11.2µM* | / | ?
Cc1ccc(C)c(NC(=S)/C(=C(\[O-])c2ccc(Cl)s2)[n+]2ccccc2)c1 | / | / | / | -1.2% | / | ?
Cc1noc(C)c1-c1nc(N2CCOCC2)c2ccccc2n1 | / | -9.5% | 25.1µM* | 0.7% | / | ?
COc1ccc(-c2nc(S(=O)(=O)c3ccc(Cl)cc3)c(NCc3ccccc3)o2)cc1 | / | / | / | / | -7.2 | /
O=C(CSc1nnc2scc(-c3ccccc3)n12)Nc1ccc2c(c1)OCCO2 | ? | -2.9% | -8.4% | 1.3%[38.3 µM] | -0.2 | 15.8µM*
CCOc1ccc(C2C(C(=O)c3ccco3)=C(O)C(=O)N2CCN(C)C)cc1 (centres undefined) | -28.5 | -6.7% | -10.3% | 14.2%[38.3 µM] | 2.3 | 0.6%
O=S(=O)(c1ccccc1)N1CCC2(CCN(c3ccc(-c4ccccc4)cc3)CC2)CC1 | / | 2.0% | -18.0% | 0.8% | / | ?
CCCCN(C(=O)Cc1cccs1)c1nnc(-c2cccnc2)s1 | -13.2 | -4.9% | -14.2% | 4.2% | 1.1 | 17.8µM*
O=C(CCS(=O)(=O)c1cccc2nonc12)NCCc1ccccc1 | ? | -9.9% | -7.9% | 13.4%[38.3 µM] | -5.1 | 22.4µM*
CC(=O)NNC(=S)NC(=O)c1ccc(C)cc1 | / | / | / | 2.2% | / | ?
Cc1cc(S(=O)(=O)N2CCC(NC(=O)C34CC5CC(CC(C5)C3)C4)CC2)ccc1-n1cnnn1 | 28.7 | -1.9% | -22.0% | 3.4%[38.3 µM] | 4.1 | ?
Cc1ccc(C2C(C(=O)c3cccs3)=C(O)C(=O)N2CCN2CCOCC2)o1 (centres undefined) | ? | -9.7% | -16.2% | 0.1%[38.3 µM] | -2.7 | 17.8µM*
O=C(CCS(=O)(=O)c1cccc2nonc12)N1CCCc2ccccc21 | 2.7 | -7.6% | -14.9% | 24.9%[38.3 µM] | 6.0 | 11.2µM*
Cc1ccc(/C=N/NC(=O)c2cccs2)o1 | -82.5* | 1.5% | -17.2% | 2.4% | / | -7.5%
Cc1ccc(/C=C/C(=O)NCCc2c[nH]c3ccccc23)o1 | / | / | / | 9.0% | / | 14.1µM*
CCCC(=O)NC(=S)Nc1cccc(NC(=O)c2ccccc2Cl)c1 | -23.0 | -7.0% | -18.2% | -5.9% | / | ?
COC(=O)[C@H](COC(C)(C)C)NC(=O)O[C@@H]1C(=O)c2ccc(OC)cc2O[C@H]1c1ccc2c(c1)OCO2 | / | / | -5.2% | 1.4% | / | -3.7%
Cc1noc(C)c1-c1nccc(NCCN2CCOCC2)n1 | / | / | / | 6.6% | / | ?
COc1ccc(CN(Cc2cc3cc4c(cc3[nH]c2=O)OCO4)C(=O)NC2CCCCC2)cc1 | -97.0* | -3.7% | ? | 21.8%[38.3 µM] | -2.9[1.84 µM] | ?
COc1cc(/C(C)=N/NC(=O)CSc2nncn2C)ccc1OCc1ccccc1Cl | -7.7 | -1.7% | -22.3% | 33.1% | / | 5.01µM*
COc1ccc(S(=O)(=O)N2CCCN(CC(=O)Nc3ccc(OC)c(Cl)c3)CC2)cc1 | 4.7 | -13.9% | -15.9% | 19.9%[38.3 µM] | -0.3 | 1.58µM*
Cc1ccc(OCC(=O)N2CCCCCC2)c(C)c1 | ? | -4.2% | -18.5% | 0.7%[38.3 µM] | -0.6 | -1.7%
Cc1cc(C)cc(NC(=O)c2ccc(CNc3c(N4CCOCC4)c(=O)c3=O)cc2)c1 | -22.4 | 0.4% | -28.2% | -8.7%[38.3 µM] | -2.7 | 9.5%
COCCN(Cc1cc2cc3c(cc2nc1Cl)OCO3)C(=O)c1ccc(C)cc1 | / | / | / | 8.5% | / | 4.3%
C=CCn1c(O)c(N=NC(=S)Nc2ccccc2C)c2cc(S(=O)(=O)N3CCOCC3)ccc21 | ? | 2.8% | -24.7% | -2.8% | / | 10µM*
C=CCN1C(=O)S/C(=C\c2ccc3c(c2)n(C)c(=O)n3C)C1=O | 13.2 | 3.2% | 13.7% | 2.8% | / | 0.282µM*
COc1ccc(CNc2nc(-c3ccccc3)nn2C(=O)c2cccs2)cc1 | 29.1 | 3.1% | -29.2% | 16.9%[38.3 µM] | 3.2 | 25.1µM*
Cc1ccc(NC(=O)CC2SC3=NCCCN3C2=O)c(C)c1 (centres undefined) | 4.3 | -10.2% | -12.1% | 18.1%[38.3 µM] | -0.3 | 1µM*
CC1N(O)C(c2ccc(Cl)cc2Cl)N(O)C1(C)C (centres undefined) | 16.3 | -7.3% | -2.7% | -0.4%[38.3 µM] | -0.3 | 14.1µM*
